Experimental data: PubChem BioAssay AID1159580 (chemical genetic matrix, 2015)
Out of some 5,500 compounds screened, about 2,000 (36%) were called active. Roughly 18% stayed inconclusive and do not appear here. The list shows a part of the results. Unmarked numbers belong to inactive results. No stated cut-off is given here; in the data, active means normalized growth mostly below about 0.91 (no sharp cut-off); inconclusive means no clear call, values can overlap the other calls; inactive means mostly above about 0.92.

Assay: chemical genetic growth profiling, strain panel (AID 1159580);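 further: tested at 20 µM; growth read once vehicle control cultures reached saturation at 30 °C; 1 = growth at the plate median or of vehicle wells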
Settings: S. cerevisiae deletion strains, growth OD

## Nc1ncnc2c1nc(Sc1ccc(Cl)cc1)n2C1OC2COP(=O)(O)O[C@@H]2[C@@H]1O (stereo partly specified)
Locus YAL040C, strain CLN3, stronger effect = lower value
  normalized growth: 0.98
Locus YDR150W, strain NUM1, stronger effect = lower value
  normalized growth: 0.999
Locus YDR363W, strain ESC2, stronger effect = lower value
  normalized growth: 1.01
Locus YER002W, strain NOP16, stronger effect = lower value
  normalized growth: 0.984
Locus YNL175C, strain NOP13, stronger effect = lower value
  normalized growth: 1.01
Locus YNL197C, strain WHI3, stronger effect = lower value
  normalized growth: 1.02
Locus YNL224C, strain SQS1, stronger effect = lower value
  normalized growth: 0.995
Locus YNL322C, strain KRE1, stronger effect = lower value
  normalized growth: 0.996
Locus YOR083W, strain WHI5 (second series), stronger effect = lower value
  normalized growth: 1.02
Locus YPL241C, strain CIN2, stronger effect = lower value
  normalized growth: 1

## O=C(NCCc1ccncc1)c1ccc(Cl)c(Cl)c1
Locus YAR019C, strain CDC15, stronger effect = lower value
  normalized growth: 0.985
Locus YBL105C, strain PKC1, stronger effect = lower value
  normalized growth: 0.987
Locus YBR135W, strain CKS1, stronger effect = lower value
  normalized growth: 0.988
Locus YBR136W, strain MEC1, stronger effect = lower value
  normalized growth: 0.987
Locus YBR160W, strain CDC28, stronger effect = lower value
  normalized growth: 0.991
Locus YDL017W, strain CDC7, stronger effect = lower value
  normalized growth: 0.991
Locus YDL028C, strain MPS1, stronger effect = lower value
  normalized growth: 0.985
Locus YDL101C, strain DUN1, stronger effect = lower value
  normalized growth: 0.98
Locus YDL108W, strain KIN28, stronger effect = lower value
  normalized growth: 0.981
Locus YDL132W, strain cdc53, stronger effect = lower value
  normalized growth: 0.998
Locus YDL214C, strain PRR2, stronger effect = lower value
  normalized growth: 0.945
Locus YDR052C, strain DBF4, stronger effect = lower value
  normalized growth: 0.988
Locus YDR054C, strain cdc34, stronger effect = lower value
  normalized growth: 0.984
Locus YDR226W, strain ADK1, stronger effect = lower value
  normalized growth: 0.985
Locus YDR477W, strain SNF1, stronger effect = lower value
  normalized growth: 1.01
Locus YER123W, strain YCK3, stronger effect = lower value
  normalized growth: 0.877
Locus YER133W, strain GLC7, stronger effect = lower value
  normalized growth: 0.969
Locus YFL009W, strain cdc4, stronger effect = lower value
  normalized growth: 0.982
Locus YFL029C, strain CAK1, stronger effect = lower value
  normalized growth: 0.98
Locus YFR003C, strain YPI1, stronger effect = lower value
  normalized growth: 0.984
Locus YFR019W, strain FAB1, stronger effect = lower value
  normalized growth: 0.927
Locus YFR028C, strain CDC14, stronger effect = lower value
  normalized growth: 0.994
Locus YGR040W, strain KSS1, stronger effect = lower value
  normalized growth: 0.992
Locus YGR052W, strain FMP48, stronger effect = lower value
  normalized growth: 0.985
Locus YGR092W, strain DBF2, stronger effect = lower value
  normalized growth: 1
Locus YHR030C, strain SLT2, stronger effect = lower value
  normalized growth: 0.911
Locus YHR079C, strain IRE1, stronger effect = lower value
  normalized growth: 0.938
Locus YHR082C, strain KSP1, stronger effect = lower value
  normalized growth: 1.1
Locus YHR205W, strain SCH9, stronger effect = lower value
  normalized growth: 0.99
Locus YIL147C, strain SLN1, stronger effect = lower value
  normalized growth: 0.986
Locus YJL095W, strain BCK1, stronger effect = lower value
  normalized growth: 0.925
Locus YJL128C, strain PBS2, stronger effect = lower value
  normalized growth: 0.94
Locus YJL157C, strain FAR1, stronger effect = lower value
  normalized growth: 0.96
Locus YJR016C, strain ILV3, stronger effect = lower value
  normalized growth: 0.995
Locus YJR066W, strain TOR1 (second series), stronger effect = lower value
  normalized growth: 1.03
Locus YJR066W, strain TOR1, stronger effect = lower value
  normalized growth: 1.04
Locus YKL048C, strain ELM1, stronger effect = lower value
  normalized growth: 0.992
Locus YKL067W, strain YNK1, stronger effect = lower value
  normalized growth: 0.947
Locus YKL101W, strain HSL1, stronger effect = lower value
  normalized growth: 0.941
Locus YKL193C, strain SDS22, stronger effect = lower value
  normalized growth: 0.992
Locus YKL203C, strain TOR2, stronger effect = lower value
  normalized growth: 1.01
Locus YLR113W, strain HOG1, stronger effect = lower value
  normalized growth: 0.756 (active)
Locus YLR133W, strain CKI1, stronger effect = lower value
  normalized growth: 0.977
Locus YLR403W, strain SFP1, stronger effect = lower value
  normalized growth: 0.972
Locus YML070W, strain DAK1, stronger effect = lower value
  normalized growth: 0.941
Locus YMR001C, strain CDC5, stronger effect = lower value
  normalized growth: 0.989
Locus YMR205C, strain PFK2 (second series), stronger effect = lower value
  normalized growth: 0.978
Locus YMR277W, strain FCP1, stronger effect = lower value
  normalized growth: 0.989
Locus YNL006W, strain LST8, stronger effect = lower value
  normalized growth: 0.976
Locus YNL020C, strain ARK1, stronger effect = lower value
  normalized growth: 0.964
Locus YNL161W, strain CBK1, stronger effect = lower value
  normalized growth: 0.991
Locus YNL183C, strain NPR1, stronger effect = lower value
  normalized growth: 1.01
Locus YNL207W, strain RIO2, stronger effect = lower value
  normalized growth: 0.991
Locus YNL222W, strain SSU72, stronger effect = lower value
  normalized growth: 0.992
Locus YNL307C, strain MCK1 (second series), stronger effect = lower value
  normalized growth: 0.961
Locus YOL078W, strain AVO1, stronger effect = lower value
  normalized growth: 0.997
Locus YOL136C, strain PFK27, stronger effect = lower value
  normalized growth: 0.945
Locus YOR061W, strain CKA2, stronger effect = lower value
  normalized growth: 0.924
Locus YOR119C, strain RIO1, stronger effect = lower value
  normalized growth: 1.03
Locus YOR231W, strain MKK1, stronger effect = lower value
  normalized growth: 0.916
Locus YOR329C, strain SCD5, stronger effect = lower value
  normalized growth: 0.991
Locus YPL031C, strain PHO85, stronger effect = lower value
  normalized growth: 0.976
Locus YPL153C, strain RAD53, stronger effect = lower value
  normalized growth: 0.993
Locus YPL204W, strain HRR25, stronger effect = lower value
  normalized growth: 0.972
Locus YPL209C, strain IPL1, stronger effect = lower value
  normalized growth: 0.987
Locus YPL256C, strain CLN2, stronger effect = lower value
  normalized growth: 0.868
Locus YPR025C, strain CCL1, stronger effect = lower value
  normalized growth: 0.992
Locus YPR106W, strain ISR1, stronger effect = lower value
  normalized growth: 0.983
Locus YPR111W, strain DBF20, stronger effect = lower value
  normalized growth: 0.961
Strain NNK1, stronger effect = lower value
  normalized growth: 0.982
Strain TSCII, stronger effect = lower value
  normalized growth: 0.983
